From ChEMBL document CHEMBL4888484, “Replenishing the malaria drug discovery pipeline: Screening and hit evaluation of the MMV Hit Generation Library 1 (HGL1) against asexual blood stage Plasmodium falciparum ,using a nano luciferase reporter read-out” (2022)
Among all 4,800 compounds or so, about 420 (8.8%) showed an effect of 50% or more. For the sample, strong results were picked, then their nearest neighbours and some compounds at random. Where a SMILES comes first, the peptide text is derived from it. The star is where a group is joined. NHPhenethyl = c1ccc(CCN*)cc1

What follows are molecules tested on Plasmodium falciparum (assay: Confirmatory screen in NF54 nanoGlo assay, in single point, at 2uM, 72h). Conditions: timepoint 72 hour.
Format: functional, Erythrocyte

SMILES | % Inhibition [%]
Cc1cccc(NC(=O)N2CCCCCC2)n1 | 1
O=S(=O)(N[C@H](c1nccs1)C1CC1)c1c(F)cccc1Cl | 0
COc1cccc(Cn2c(=O)c3sccc3n(CC(=O)Nc3ccc4c(c3)OCO4)c2=O)c1 | 10
Cc1ccc([C@@H]2c3cccn3CCCN2Cc2cccs2)cc1C | 10
CCCn1c(C)nnc1COC(=O)c1ncoc1C | -5
O=C(Cc1ncc(C(F)(F)F)cc1Cl)c1ccc(Cl)cc1Cl | -6
COc1ccc(C(=O)N2CC(C(=O)O)CCC2c2ccccc2)cc1 (configuration not stated) | 3
Cc1nn(-c2ncc(C(F)(F)F)cc2Cl)c(=O)n1-c1cccc(F)c1 | -4
COc1ccc(-c2nccn3cc(C(=O)NCCc4ccncc4)nc23)cc1 | -1
CCN1C(=O)c2ccccc2N2C(=O)CC[C@@]12C(=O)Nc1cccc(OC)c1 | 92
Cc1ccc(C(=O)Nc2cc3c4c(c2)C2CCCC2CN4CC2CCCC32)cc1 (configuration not stated) | 60
O=C(NC(c1ccccc1)c1ccccc1)C1=COCCO1 | -9
CC(C)(CNC(=O)[C@](C)(N)c1ccccc1)C(=O)O | -11
Cc1c(S(=O)(=O)N2CCC[C@H](C(=O)NC3CC3)C2)cnn1C | -4
FC(F)Oc1cccc(-c2cc(C(F)(F)F)c3c(-c4ccc5c(c4)OCO5)noc3n2)c1 | 8
CN1CCN(C2(CNc3ccnc4ccccc34)CCCC2)CC1 | 91
COc1cc(NC(=O)c2cccc3c(Br)cccc23)ccc1NC(=O)c1ccccc1Cl | 0
CC(C)N(CC(=O)Nc1nccs1)Cc1ccccn1 | 68
O=S(=O)(Nc1cccc2cccnc12)c1cccs1 | 60
c1cn(CCCOc2ccc3c(c2)OCO3)nn1 | 3
Cc1ccc(C)c(C(=O)CN2Cc3ccccc3C2=N)c1 | 0
CCOC[C@@H](O)CN(Cc1c(C)nn(-c2ccccc2)c1Oc1cccc(C)c1)C1CC1 | 10
CCC(C(=O)Nc1ccc2c(c1)CN(CCc1ccc(OC)c(OC)c1)C(=O)C(C)O2)c1ccccc1 (configuration not stated) | 94
COc1ccc(CNCc2ccc(C)cc2)cc1Cn1ccnc1 | 42
Cc1ccc(-c2nc(CNC(=O)C[C@H]3CNCCO3)[nH]c2-c2ccccn2)cc1 | 22

SMILES | % Inhibition [%]
CC(NC(=O)N[C@@H]1C=C[C@H](CO)C1)c1ccncc1F (some centres not stated) | 2
C[C@H]1CCN(c2nc(-c3ccccn3)nc3c2CCC3)C1 | 91
C[C@H](Nc1nc(N2CCCCC2)nc2ccccc12)c1ccccc1 | -1
COc1nccnc1N(C(C)=O)S(=O)(=O)c1ccc(NC(C)=O)cc1 | -13
O=C(c1cnc2ccc(F)cc2c1N1CCC(Cc2ccccc2)CC1)N1CCCC1 | 2
Cc1cc(C)n(-c2ccc(CN3C(=O)NC4(CCCC4)C3=O)cc2)n1 | -4
CC1CCN(C[C@@H](O)CNc2nnc(C(F)(F)F)s2)CC1 | -10
CCOc1ccc([C@@H](Nc2nc(C)cc(C)n2)c2cc(C)sc2NC(=O)c2ccccc2)cc1 | 1
Cn1cc(C(=O)N2N=CC[C@]2(O)C(F)(F)F)cn1 | 1
Cc1ccccc1Nc1c(-c2c[nH]c3ccccc23)nc2ncccn12 | 1
C[C@@H](C1CC1)N(C1CC1)S(=O)(=O)c1ccc(F)cc1F | -2
CCc1ccc(C2=C[C@@H](c3cccc(OC)c3)n3ncc(C(=O)Nc4ccc(C)cc4)c3N2)cc1 | 70
CN1CC[C@H](CN(C)Cc2ccc3cc(O)ccc3c2)C1 | 9
Cc1ncccc1C(=O)Nc1cccc(Oc2cccnn2)c1 | 1
Cc1nc2ccccc2n1CC1CCCN1C(=O)C1CCc2cccnc21 (configuration not stated) | -7
CC1(C)CN(C(=O)CN2CCOCC2=O)C2CCCC21 (configuration not stated) | -16
CCn1nccc1C(=O)NC1CCN(c2nnc3ccc(Cl)cn23)CC1 | 0
Cc1c(CCNC(=O)NCC2CC23CCc2ccccc23)cnn1C (configuration not stated) | -4
COc1ccc(Oc2c(CN(CC3CC3)C(=O)c3ccccc3)c(-c3ccccc3)nn2C)cc1 | 2
CC(=O)N(CC[C@]1(Cc2ccccc2Cl)CCOC(C)(C)C1)Cc1ccc(F)cc1 | 0
COc1ccc(CCN2C(=O)CC[C@H]2c2cn(C)c3ccccc23)cc1OC | -1
COc1cc(C(=O)NCCN2CCOCC2)cc2occc12 | -4
CN(C)C(=O)c1cc2c(s1)CC[C@H](C(=O)NCCN1CCOCC1)C2 | 6
CCc1ccc(NCc2c(OCc3ccc(Br)cc3)ccc3ccccc23)cc1 | -11
CC(C)(C)OC(=O)N1CCC[C@H]1C(=O)n1ccnc1 | -2

SMILES | % Inhibition [%]
CC1CCN(C(=O)Cc2csc(NC(=O)c3cccc(O)c3)n2)CC(C)C1 (configuration not stated) | -10
CCNC(=O)C[C@H]1CCCCN1C(=O)C1CCN(Cc2csc(C)n2)CC1 | -1
O=C(NC1CCN(Cc2ccccc2)CC1)c1cncc(O)c1 | -10
CC(NCCn1cccn1)C(=O)N1c2ccccc2CC1C (configuration not stated) | -10
Cc1ccc(N2C(=O)C[C@]3(CC3(c3ccccc3)c3ccccc3)C2=O)cc1 | 66
CCOc1cc(CNCCCn2ccnc2)ccc1OCc1ccccc1 | 21
Cc1ccc(Cn2c(=O)c(C(=O)NCc3ccc4c(c3)OCO4)nn(-c3ccc(C(C)C)cc3)c2=O)cc1 | 64
CC[C@](C)(NCCc1c[nH]c2ccccc12)c1nnnn1CCOC | -2
CN(Cc1nnc[nH]1)C(=O)C1(C)CCC1 | -11
Cc1cnccc1NCCNCc1cccc(O)c1Cl | 88
CC(C)(C)n1nc2nc(NCCN3CCCCC3)nc(-c3ccc(F)c(Cl)c3)c2c1N | 62
COc1c(O)ccc2c(=O)c3c(O)cc(O)c(OC)c3n(C)c12 | -3
Nc1nccnc1C(=O)NCc1ccc(Cn2ccnc2)cc1 | -5
CC(=O)N(Cc1ccccc1OCc1c(Cl)cccc1Cl)c1ccc2oc(-c3ccccc3)nc2c1 | -13
FC(F)(F)C1CN(c2nc(-c3ccccn3)nc3c2CCC3)C1 | 67
CCC[N+]1(CC#C[C@@](O)(c2ccccc2)C2(C)CCCC2)CCCCC1 | 46
Cc1cccc(NC(=O)c2c(C)sc3ncnc(N4CCCCC4)c23)c1C | 10
Brc1ccc(NCc2[nH]nnc2-c2ccccc2)cc1 | 2
CN1c2cc(C(=O)N3CCc4ccccc4C3)ccc2C(=O)N2CCCC[C@H]21 | -6
CC1(C)C2CCC13CS(=O)(=O)N=C3C2 (configuration not stated) | 3
CC(C)C(=O)N1CC[C@H](CC(=O)NCc2ccccc2)C1 | -4
COCCN1CC2(CCCC2)N(C(=O)COc2ccc(F)cc2)CC1=O | -7
CC(N)C(=O)NC(C)C(=O)NCCc1ccccc1 (stereo not drawn) (H-Ala-Ala-NHPhenethyl; configuration not given here) | -5
c1ccc(Cn2ncc3cc(-c4nc(C5CC5)no4)cnc32)cc1 | 3
O=C1C2C3C=CC(C3=C(c3ccccc3)c3ccccc3)C2C(=O)N1CCO (configuration not stated) | -5

SMILES | % Inhibition [%]
COc1cccc(C(=O)N2CCC(c3nc(-c4ccc5c(c4)OCO5)no3)CC2)c1OC | -3
COc1cccc([C@H]2CC(=O)Nc3nc(N4CCCCC4)sc32)c1 | 6
CCOCCCNC(=O)c1ccc(-c2ccc3c(c2)CCN3C(C)=O)cc1 | -2
CN(C)Cc1ccc(NC(=O)c2cc(F)cc3c(=O)c4cc(F)ccc4[nH]c23)cc1 | 79
Cc1coc(-c2cc(NC(=O)N(CCO)CC(F)F)ccc2C)n1 | -5
CCC(=O)Nc1nc2ccc(NS(=O)(=O)Cc3ccccc3)cc2s1 | -5
CC(C)OC(=O)N(CCOC(=O)Nc1cccc(Cl)c1)CCOC(=O)Nc1cccc(Cl)c1 | -15
Cc1cc(C)c(OC(=O)c2ccc(Cl)cc2Cl)c(CNC(=O)c2ccccc2)c1 | -16
CCc1nc2cc(-c3noc(Cc4ccc(Cl)cc4)n3)ccc2o1 | -5
O=C(C[C@@H]1C=CCC1)Nc1nc(-c2ccc(Cl)cc2)cs1 | 2
CC(O)CC(C)(C)CNC1CCCc2occc21 (configuration not stated) | -12
Cc1ccccc1CNC(=O)[C@H]1CCCN(c2nc3cccnc3n(Cc3ccccc3)c2=O)C1 | -6
CCN(C(C)=O)c1ccc(Cl)cc1F | -13
Cc1nc2c(Oc3ccccc3)cccc2c2c1CCN2c1ccc(OC(F)(F)F)cc1 | -17
C#CCOCC(O)CN(Cc1c(-c2ccccc2)noc1N1CCC(C)CC1)CC1CCCO1 (configuration not stated) | -17
COc1cc(OC)c(S(=O)(=O)NC(C)C)cc1S(=O)(=O)NC(C)C | -4
NC(=NCc1cccc2cccnc12)N1CCN(c2nccs2)CC1 | 57
COC(CNC(=O)OC(C)(C)C)CC(=O)NC1CC(C)CCC1C(C)C (configuration not stated) | -7
CC(C)N1CCC2(CC1)N=C(c1ccc3c(c1)OCO3)C[C@@H](c1cc(Cl)ccc1O)N2 | 41
CN1CCN(Cc2cc3cc4c(cc3nc2-c2ccc(Cl)cc2)OCO4)CC1=O | 53
CN(CC(C)(CO)CO)C(=O)c1coc2ccccc12 | -3
CCOc1ccc(C2c3[nH]c4ccccc4c3C[C@H]3C(=O)N(C4CCN(Cc5ccccc5)CC4)CC(=O)N23)cc1OC (some centres not stated) | 80
